Hit rate of the full screen: of about 310,000 compounds, about 14,000 (4.5%) showed an effect of 50% or more. The effect is printed as a negative number. The sample holds strong results, similar compounds and a random draw of the others, so the mix is not that of the screen. Where a SMILES comes first, the peptide text is derived from it. The star is where a group is joined. Boc = CC(C)(C)OC(=O)*; OtBu = CC(C)(C)O*
biological target: human ether-à-go-go-related gene (hERG) potassium channel (human, UniProt Q12809); assay: primary screen, population patch clamp on CHO cells stably expressing hERG; higher = less effect of the substance
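Further: peak tail current of the secondary pulse compared with the same well before compound.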

Sequence of human ether-à-go-go-related gene (hERG) potassium channel (Q12809 whole entry, looked up): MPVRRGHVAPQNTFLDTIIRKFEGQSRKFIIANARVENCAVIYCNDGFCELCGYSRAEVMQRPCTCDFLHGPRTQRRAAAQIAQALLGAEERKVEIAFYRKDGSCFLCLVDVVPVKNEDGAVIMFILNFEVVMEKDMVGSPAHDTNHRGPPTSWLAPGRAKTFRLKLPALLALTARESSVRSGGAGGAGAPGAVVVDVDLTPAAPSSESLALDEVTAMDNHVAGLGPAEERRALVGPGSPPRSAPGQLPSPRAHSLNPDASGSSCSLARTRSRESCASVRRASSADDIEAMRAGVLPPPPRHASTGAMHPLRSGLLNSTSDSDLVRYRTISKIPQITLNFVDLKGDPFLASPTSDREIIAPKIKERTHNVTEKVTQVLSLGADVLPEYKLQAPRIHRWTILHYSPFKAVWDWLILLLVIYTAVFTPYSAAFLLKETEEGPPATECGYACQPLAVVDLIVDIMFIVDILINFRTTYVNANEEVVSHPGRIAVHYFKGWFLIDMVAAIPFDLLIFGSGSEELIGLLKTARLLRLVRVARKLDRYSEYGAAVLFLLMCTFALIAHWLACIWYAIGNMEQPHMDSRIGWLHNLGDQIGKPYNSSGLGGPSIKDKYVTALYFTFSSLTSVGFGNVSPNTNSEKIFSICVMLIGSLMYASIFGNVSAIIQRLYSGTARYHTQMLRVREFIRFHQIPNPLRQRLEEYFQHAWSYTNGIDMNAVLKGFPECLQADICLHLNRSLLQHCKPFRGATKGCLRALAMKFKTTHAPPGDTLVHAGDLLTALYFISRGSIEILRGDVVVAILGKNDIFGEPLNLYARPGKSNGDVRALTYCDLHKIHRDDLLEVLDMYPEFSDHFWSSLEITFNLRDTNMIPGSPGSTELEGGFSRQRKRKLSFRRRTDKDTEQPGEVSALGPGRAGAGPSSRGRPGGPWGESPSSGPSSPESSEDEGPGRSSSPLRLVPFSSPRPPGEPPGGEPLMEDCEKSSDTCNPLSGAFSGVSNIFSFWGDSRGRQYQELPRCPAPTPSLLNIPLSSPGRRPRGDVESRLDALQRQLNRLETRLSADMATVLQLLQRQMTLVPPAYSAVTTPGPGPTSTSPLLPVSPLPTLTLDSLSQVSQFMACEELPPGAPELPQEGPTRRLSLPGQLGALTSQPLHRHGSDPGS

SMILES | hERG current change (%, negative = inhibition) at 10uM
CCCCN(c1ccccc1)S(=O)(=O)c1cccc(C(=O)O)c1 | 5.27%
C=CCn1c(O)c(C(C)=NC2CCN(Cc3ccccc3)CC2)c(=O)[nH]c1=O | -55.7%
COc1ccc(C(=O)N2CCC(C(=O)Nc3ccccc3OC)CC2)cc1 | -34.6%
CCOc1ccc(OCC(O)CN2CCN(S(=O)(=O)c3cccc(C(F)(F)F)c3)CC2)cc1.O=C(O)C(=O)O (centres unmarked) | 13.7%
COc1ccc2cc(CN(CC3CCCO3)S(=O)(=O)c3ccccc3Cl)c(=O)[nH]c2c1 (centres unmarked) | -36.7%
CCOc1ccc(CN(C)C(=O)[C@H](Cc2ccccc2)NC(=O)OCc2ccccc2)cc1OC | -15.7%
CN1CCN(S(=O)(=O)c2ccc3c4c(cccc24)C(=O)N3)CC1 | -0.59%
CC1CCN(CCCCOc2ccc(Cl)cc2)CC1.O=C(O)C(=O)O | -71.7%
COCCN(C(=O)Nc1ccc(OC)cc1OC)C1CCN(C(C)=O)CC1 | 7.58%
COc1cc(CC(=O)Nc2nc(C)cs2)cc(OC)c1OC | 5.84%
CCN(CC(=O)Nc1c(F)cccc1F)C(=O)CCOc1ccc(C)cc1 | -2.71%
CCCCc1n[nH]c2c1/C(=N/O)CC(c1ccccc1)C2 (centres unmarked) | 8.46%
O=C(CCC(=O)N1CCOc2ccccc21)NC1CCN(Cc2ccccc2)CC1 | -51%
O=C1N(Cc2cccc(Cl)c2)C[C@@H]2C[C@@H](c3cccn3-c3cccnc3)N3CCC[C@@]123 | -35.7%
COc1cccc(CN2CCN(S(=O)(=O)c3ccccc3)CC2)c1OC | -4.11%
O=C(NNC(=S)NC(=O)c1ccccc1[N+](=O)[O-])c1ccccc1Cl | 6.38%
Cc1cc(C)c(NC(=O)CCCN2CCOCC2)c(C)c1 | 13.1%
CC(=O)Nc1cc(C(=O)N2CCc3ccccc3C2)ccc1Sc1ccc(C)cc1 | -53.6%
O=C(Cc1ccc(Cl)cc1)Nc1cc(S(=O)(=O)N2CCOCC2)ccc1N1CCCC1 | -37.3%
COc1ccc2sc(N(CCCN(C)C)C(=O)c3nc4ccccc4s3)nc2c1.Cl | -5.36%
CC1=CC(c2ccccc2)n2nc(N3C(=O)C4CC=CCC4C3=O)nc2N1 (centres unmarked) | -7.93%
CC(C)(C)NC(=O)N1CCC(CO)(Cc2ccccc2Cl)CC1 | -4.82%
CCCc1cc(=O)oc2cc(OCC(=O)N3CCC(C(N)=O)CC3)ccc12 | -6.67%

SMILES | hERG current change (%, negative = inhibition) at 10uM
CCOc1ccc(S(=O)(=O)N2CCOCC2)cc1NC(=O)CN1C(=O)NC(CC)(c2ccccc2)C1=O (centres unmarked) | -73.5%
CC(C)c1ccc2oc(=O)cc(CN3CCN(Cc4ccccc4)CC3)c2c1 | 17.5%
COC(=O)C1=C(c2ccc(OC(F)(F)F)cc2)C[C@@H]2CC[C@H]1N2C(=O)NCCOc1ccc(OC)cc1 | -26.3%
Cc1ccc(S(=O)(=O)N/N=C\c2ccc3c(c2)OCO3)cc1C | -11.8%
O=S(=O)(c1ccc(F)cc1)N1CCC(n2cnc3ccccc32)CC1 | -39.7%
CCOC(=O)Nc1ccc2c(c1)N(C(=O)CCN1CCOCC1)c1ccccc1S2.Cl | -7%
CCOC(=O)C1(CCc2ccccc2)CCN(Cc2cnc(N(C)C)s2)CC1 | -83%
COc1ccc(NS(=O)(=O)c2ccc(N3CCOCC3)c(NC(=O)c3ccccc3Br)c2)cc1 | -11.2%
COc1ccccc1C(=O)Nc1ccnn1C1CCN(CC2CC=CCC2)CC1 (centres unmarked) | -82.3%
CCCOc1ccc(N2C(=O)CC(NCCNc3ccc([N+](=O)[O-])cn3)C2=O)cc1 (centres unmarked) | -72.5%
COCCCNCCCOc1ccc(C(C)(C)c2ccccc2)cc1.O=C(O)C(=O)O | -19.9%
CCCn1c(N)c(Sc2ccc([N+](=O)[O-])cc2)c(=O)n(CCC)c1=O | -83.8%
CCOc1cc(CNc2ccc(N(C)C)cc2)cc(Br)c1OCC(=O)NC(C)(C)C | -17%
COc1cc(CN2CCC(n3nccc3NC(=O)CCCc3ccccc3)CC2)ccc1O | -31.1%
CCN1CCN(c2cc(C)c3cc(NC(=O)c4cnccn4)ccc3n2)CC1 | -16.2%
COc1ccc(CN2C[C@H](C)[C@@H](CC(=O)NCc3ccccc3)C2=O)cc1 | -10.7%
O=C1COc2ccc(NC(=O)c3ccccc3C(=O)O)cc2N1 | 21.6%
O=C(Nc1cccc(C(=O)O)c1)/C(=C/c1ccc2c(c1)OCO2)NC(=O)c1cccc(Br)c1 | 7.35%
COc1cccc(/C=C2/Sc3ccc(C(=O)NCCN4CCCCCC4)cc3NC2=O)c1 | -47.3%
Cc1c(CCOC(=O)C23CC4CC(CC(C)(C4)C2)C3)sc[n+]1Cc1ccccc1.[Cl-] | -34.5%
O=C(Cn1cnc2ccccc2c1=O)Nc1cccc(-c2nnc3n2CCCCC3)c1 | 0.387%
CCOC(=O)N1CCN(c2nc3ccccc3nc2C(C#N)C(=O)NCCc2ccccc2)CC1 (centres unmarked) | 7.98%
CN(Cc1ccccn1)C(=O)CC1C(=O)NCCN1Cc1ccc(F)cc1Cl (centres unmarked) | 16.4%

SMILES | hERG current change (%, negative = inhibition) at 10uM
COc1cccc(NC(=O)CSc2nnc(-c3ccoc3C)n2CC2CCCO2)c1 (centres unmarked) | -1.09%
CC(=C/C(=O)O)/C(=C/c1ccccc1)C(=O)O | 15.6%
Cc1ccc(N2CCN(C(=O)Nc3cccc([N+](=O)[O-])c3)CC2C)cc1 (centres unmarked) | -78.3%
CCOC(=O)c1ccc(NC(=O)C2CCN(C(=O)c3ccc(OC)c(OC)c3)CC2)cc1 | -58.7%
O=S(=O)(NCc1ccccc1)NCc1ccccc1F | 7.69%
COc1ccc(Oc2coc3c(CN(C)C)c(O)ccc3c2=O)cc1 | 17.7%
O=C(NCCOc1ccccc1F)c1cc([N+](=O)[O-])ccc1N1CCOCC1 | -45.1%
O=C(CNC(=O)c1ccc(Br)o1)NCc1ccccc1 | 6.66%
CC(=O)c1ccc(NC(=O)COc2ccccc2C(=O)Nc2ccccc2)cc1 | 9.66%
Cc1cc(S(=O)(=O)N2CCN=C2c2ccccc2)ccc1F | 7.23%
Cc1cc(C)c2cc(C(=O)N3CCC(C(=O)c4ccc(F)cc4)CC3)[nH]c2c1 | 2.63%
O=C(Nc1cccc([N+](=O)[O-])c1)Nc1ccc2c(c1)OCCO2 | -1.17%
O=C(COC(=O)c1ccc(O)cc1)NC1CCCCCC1 | 7.22%
CC1=C(C(=O)OC(C)C)C(c2cccs2)N2C(=O)CCSC2=N1 (centres unmarked) | -11.5%
COc1ccccc1-n1cc(CN2CCCC(CO)(Cc3cccc(Cl)c3)C2)cn1 (centres unmarked) | -49.5%
COC(=O)CS(=O)(=O)c1ccsc1C(=O)Nc1ccc(F)cc1 | 3.5%
CCCn1c2c(c(=N)c3c1CCC3)CCC2.I | 7.05%
CCC1CCCCN1CCCNC(=O)Cn1c(=O)c2cccn2c2cccnc21 (centres unmarked) | 12.1%
CC(C)(C)C1c2[nH]c3ccccc3c2CCN1CCCn1cccn1 (centres unmarked) | -19.5%
Cn1cc(C(=O)NC2CCCCC2)c(=O)c2cc(S(=O)(=O)N3CCOCC3)ccc21 | 11.8%
OC(COc1ccccc1)CN1CCCC1 (centres unmarked) | 14.5%
COC1CCCCC1NCCc1ccccc1.O=C(O)C(=O)O (centres unmarked) | -0.725%
CCOc1ccc(NC(=O)c2cc([N+](=O)[O-])ccc2N2CCOCC2)cc1 | -55.5%

SMILES | hERG current change (%, negative = inhibition) at 10uM
O=C(COC(=O)Cc1ccccc1)Nc1cc(S(=O)(=O)N2CCCCC2)ccc1Cl | -81.8%
CC(=O)Nc1ccc2nc(CN3CCC(CO)(CCc4ccccc4)CC3)ccc2c1 | -68.2%
CC1(C)CC(NC(=O)COc2ccc3ccccc3c2)CC(C)(C)N1 | -12.6%
Cc1[nH][nH]c(=O)c1C(c1ccc(-c2cccc(C(=O)O)c2)o1)c1c(C)[nH][nH]c1=O | 19.2%
CCN(C(=O)CSc1nnnn1-c1ccccc1OC)C1CCS(=O)(=O)C1 (centres unmarked) | 21.2%
CCOC(=O)CNC(=O)c1sc(NC(=O)c2cccc(F)c2)nc1C | -0.522%
CCOc1cc(N2CCOCC2)c(OCC)cc1NC(=O)C(C)(C)C | 17.4%
O=S(=O)(N1CCOCC1)N1CCN(c2ccccc2F)CC1 | -8.17%
Cc1ccc(S(=O)(=O)Nc2cc(-c3ccccc3)nn2C)cc1Cl | 12.2%
Cc1c(Cl)ccc(S(=O)(=O)Nc2cccnc2)c1Cl | 13.6%
CS(=O)(=O)c1ccc(C(=O)NC2CCCc3ccccc32)cc1 (centres unmarked) | 20%
COc1cc(CCN2C(=O)N[C@@H](CCc3ccccc3)C(C(C)=O)=C2C)cc(OC)c1OC | -12.6%
CCN(CC)CCN1C(=O)Cn2c(C)c(C)c3cccc1c32.Cl | -52.4%
O=C(NC1CCCN(CCc2ccccc2)C1)c1c[nH]c2ccccc12 (centres unmarked) | -68.2%
Cc1cnc(C(=O)OCC(=O)Nc2c(Cl)cc(Cl)cc2Cl)cn1 | 12.7%
COc1ccc(CNC(=O)CCc2nc3cc(S(=O)(=O)N(C)C)ccc3n2C)cc1OC | 14.3%
CC(C)(C)C(=O)Nc1cc(NC(=O)C(C)(C)C)cc(C(=O)NNC(=O)c2ccncc2)c1 | 16.5%
COC(=O)c1sc(S(=O)(=O)NCc2cccs2)c(C(=O)OC)c1C | -19.1%
COCCNC(=O)C(c1ccc(F)cc1)N(CCOC)C(=O)CCC(=O)Nc1nccs1 (centres unmarked) | 0.0239%
CC(NC(=O)C(CC(=O)OC(C)(C)C)NC(=O)OC(C)(C)C)C(N)=O (centres unmarked) (Boc-Asp(OtBu)-Ala-NH2; configuration not given here) | -5.99%

— paper PMC4336329 (PLoS ONE, 2015)
